Smad3 inh = Smad3/FoxH1 peptide binding inhibitors, primary screen, biochemical, TR-FRET; Mothers against decapentaplegic homolog 3 (Homo sapiens), P84022; TR-FRET Smad3/Dy647-FoxH1 peptide binding, europium anti-His; inhibition, % at 25 µM; 0.29% of 88,000 active; AID 630, 2007;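 active means compounds that reduce the energy-transfer binding signal between the protein and its labelled peptide by more than half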
Target sequence (P84022 whole entry, looked up): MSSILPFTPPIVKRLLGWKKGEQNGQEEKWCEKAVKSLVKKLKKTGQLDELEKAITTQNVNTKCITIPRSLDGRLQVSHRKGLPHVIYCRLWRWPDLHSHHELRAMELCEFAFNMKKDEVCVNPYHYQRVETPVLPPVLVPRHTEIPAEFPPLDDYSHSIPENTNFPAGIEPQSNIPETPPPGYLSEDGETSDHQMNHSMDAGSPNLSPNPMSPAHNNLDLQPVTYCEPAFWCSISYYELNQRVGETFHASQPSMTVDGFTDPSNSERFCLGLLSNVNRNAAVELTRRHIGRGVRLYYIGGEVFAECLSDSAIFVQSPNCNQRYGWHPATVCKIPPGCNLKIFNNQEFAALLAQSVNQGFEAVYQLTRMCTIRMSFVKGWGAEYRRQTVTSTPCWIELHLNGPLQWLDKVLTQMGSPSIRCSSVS
ERa SRC1 pot = enhancers of ERα–SRC-1 coactivator binding, primary screen, biochemical, TR-FRET, ERα LBD, low estradiol; Estrogen receptor (Homo sapiens), P03372; TR-FRET ERalpha-LBD/SRC-Cy5 coactivator binding, 2 h; 100 = basal binding, no effect; coactivator binding (% of control), % at 25.6 µM; 1.3% of 86,000 active; AID 639, 2007; in the data active means activity above about 200%;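 further: binding measured in presence of low estradiol as agonist stimulus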
ERa coact inh = ERα–SRC-1 coactivator interaction inhibitors, primary screen, biochemical, TR-FRET, ERα LBD, estradiol-bound. 1.7% of 86,000 active. TR-FRET ER-alpha LBD / SRC-1 peptide. inhibition, % at 25.6 µM. Estrogen receptor (Homo sapiens), P03372; in the data active means inhibition above about 50%
FAK inh = FAK kinase inhibitors, primary screen, biochemical; Focal adhesion kinase 1 (Homo sapiens), Q05397; biochemical FAK kinase activity assay; inhibition, %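 (tested at 7 µM)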; 0.84% of 97,000 active; AID 727, 2007
ERb SRC1 inh = inhibitors of ERβ-SRC1 coactivator interaction, primary screen, biochemical, TR-FRET, ERβ LBD, SRC-1 peptide. TR-FRET ER-beta LBD / SRC1-Cy5 peptide binding; receptor agonist-loaded with 1 µM estradiol. inhibition, % at 25.6 µM. 1.3% of 86,000 active. AID 633, 2007;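 active means compounds whose percent inhibition of the receptor-coactivator binding signal exceeds about 50% in the single-dose screen, limit read from the data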
FAK inh conf = FAK kinase inhibitors, retest, confirmation, biochemical; FAK kinase biochemical inhibition assay; AID 794, 2007; inhibition, % at 7 µM; 28% of 750 active; shares compounds with FAK inh
A number is an active result; [ ] = dose if it differs, or a comment. Rows were chosen to be rich in hits. Some 3.3% of all compounds tested hit in one or more screens of this group. Unless noted, no stated cut-off is given here; in the data, active means inhibition above about 19%; inactive means the rest.

`O=c1oc(-c2ccc(Br)o2)nc2ccccc12` gave Smad3 inh inactive, ERa SRC1 pot inactive, ERa coact inh inactive, FAK inh 35.2, ERb SRC1 inh inactive and FAK inh conf 37.2.
`CCOc1cccc(CNc2ccc(O)cc2)c1OCc1ccc(Cl)cc1` gave FAK inh 30.1 and FAK inh conf inactive.
`NC(=O)c1ccsc1NC(=O)c1ccc(S(=O)(=O)N2CCCCC2)cc1` gave Smad3 inh inactive, ERa SRC1 pot inactive, ERa coact inh inactive, FAK inh inactive and ERb SRC1 inh inactive.
Cc1ccc(NC2=C(N3CCOCC3)C(=O)c3ccccc3C2=O)cc1 was read as FAK inh 43.1 and FAK inh conf inactive.
Screening COc1ccccc1NC(=O)Cn1nnc(-c2ccccc2NC(=O)c2ccco2)n1 returned Smad3 inh inactive, ERa SRC1 pot inactive, ERa coact inh inactive, FAK inh 26.8, ERb SRC1 inh inactive and FAK inh conf inactive.
For Nc1nc(SCCC2CCCCC2)c2[nH]cnc2n1 the results were Smad3 inh inactive.
`Cc1ccccc1Cn1c2ccccc2c2cn[nH]c(=O)c21` gave FAK inh 19.9 and FAK inh conf inactive.
N#Cc1cccc(NC(=O)c2ccccc2C(=O)O)c1 was read as Smad3 inh inactive, ERa SRC1 pot inactive, ERa coact inh inactive, FAK inh 21.6, ERb SRC1 inh inactive and FAK inh conf inactive.
`CC(=O)N1CCN(c2ccc(S(=O)(=O)N3CCCCC3)cn2)CC1` gave Smad3 inh inactive, ERa SRC1 pot inactive, ERa coact inh inactive, FAK inh inactive and ERb SRC1 inh inactive.
`Cc1ccsc1/C=N/NC(=O)c1sccc1C` gave FAK inh inactive.
`CC(C)Cc1nc2n[nH]c(N)c2c2c1CCC2` gave Smad3 inh inactive, ERa SRC1 pot inactive, ERa coact inh inactive, FAK inh 19.0, ERb SRC1 inh inactive and FAK inh conf inactive.
CSc1nc(C)cc(Nc2ccc(O)c(CN3CCCCC3)c2)n1 was read as Smad3 inh inactive.
Screening CCCCc1nc2n[nH]c(N)c2c2c1CCC2 returned Smad3 inh inactive, ERa SRC1 pot inactive, ERa coact inh inactive, FAK inh 19.9, ERb SRC1 inh inactive and FAK inh conf inactive.
CCCCC[C@@H](O)[C@@H]1C(=O)O[C@@H](C)[C@@H](O)C=C/C=C\C=CC=C/C=C(/C)[C@H](O)C[C@H](O)C[C@H](O)C[C@H](O)C[C@H](O)C[C@H](O)C[C@@H]1O was read as Smad3 inh inactive.
Cc1ccccc1C(=O)N1CCC(C(N)=O)CC1 was read as Smad3 inh inactive, ERa SRC1 pot inactive, ERa coact inh inactive, FAK inh inactive and ERb SRC1 inh inactive.
Screening Nc1c(S(=O)(=O)c2ccccc2)c2nc3ccccc3nc2n1Cc1ccco1 returned Smad3 inh inactive, ERa SRC1 pot inactive, ERa coact inh inactive, FAK inh inactive and ERb SRC1 inh inactive.
`C[N+](C)(C)CC(=O)N/N=C/c1ccncc1` gave Smad3 inh inactive.
CCc1ccc(OCC(=O)Nc2ccc(-c3nc4ccccc4o3)c(O)c2)cc1 was read as Smad3 inh inactive, ERa SRC1 pot inactive, ERa coact inh 79.5[fluorescence artefact?], FAK inh 29.7, ERb SRC1 inh 69.9[fluorescence artefact?] and FAK inh conf 21.4.
For CC(C)=CC1C(C(=O)Nc2ccc(Br)cn2)C1(C)C (stereo not given) the results were Smad3 inh inactive, ERa SRC1 pot inactive, ERa coact inh inactive, FAK inh 26.8, ERb SRC1 inh inactive and FAK inh conf inactive.
`CCSC[C@@H](N)C(=O)O` gave Smad3 inh inactive.
`Cc1cc2nc([C@H](C)C(=O)c3ccc(Cl)cc3)c(=O)[nH]c2cc1C` gave Smad3 inh inactive.
For CC1(C)[C@H]2CC[C@]1(C)[C@H](OC(=O)CSC#N)C2 the results were Smad3 inh inactive.

Compound activity as filed in PubChem BioAssay.
